# Measurements reported in PubChem BioAssay.
# Values joined by “and” are separate entries in the source; they are usually repeats but may differ in a detail not shown here. Equal values may be shown once. For some of these results: Potency and affinity values are given separately. Active and inactive are the calls of the source. Unless noted, the rule behind the calls is not given here.
# Assays:
# [1] = polyglutamine-triggered caspase-3 activation inhibitors, cell-based (AID 1583); conditions: polyglutamine-induced caspase-3 activation, cell assay; stronger effect = higher value;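 tested at 10 µM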
# [2] = suppressors of polyQ aggregation in yeast, 75Q-TubU reporter (AID 1593); conditions: Yeast 75Q polyglutamine aggregation reporter
# [3] = rescue of polyQ-huntingtin neuronal dysfunction in worms, whole organism, C. elegans mechanosensory neurons, N-terminal huntingtin (AID 1599); conditions: touch response, stronger effect = higher value
# [4] = inhibitors of mitochondrial cytochrome c release, biochemical, purified mitochondria (AID 1603); conditions: stronger effect = lower value;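 note: mouse liver mitochondria challenged with calcium chloride; signal normalized to the plate average as 100%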
# [5] = inhibitors of polyQ protein aggregation (AID 1604); conditions: polyglutamine-induced protein aggregation inhibition assay; stronger effect = higher value; tested at 2.5 µM
# [6] = enhancers of glutamate uptake in motor neurons, MN-1 cell line (AID 1612); conditions: MN-1 motor neuron cells, stronger effect = higher value;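 note: tested at 1 µM final; 0% = mean of DMSO vehicle wells on each plate; positive means more glutamate uptake than control and negative means less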
# [7] = reducers of polyQ inclusions in PC12 cells, cell-based, NGF-treated PC12, GFPQ80 (AID 1614); conditions: PC12 NGF-treated GFP-polyQ80 inclusion reduction;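 note: lower means fewer inclusions and 0 means no inclusions at all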
# [8] = suppressors of polyglutamine aggregation in yeast, 75Q-TubH (AID 1616); conditions: S. cerevisiae 75Q-TubH polyglutamine aggregation suppression; stronger effect = higher value
# [9] = circadian clock period modulators, cell-based, LOPAC library, luminescence reporter (AID 2774); conditions: circadian reporter cells, at 7 µM, actives lie on both sides;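 note: values are relative to mean of DMSO wells on each plate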
# [10] = liver-stage malaria parasite growth inhibition, primary screen, cell-based, HepG2, luciferase luminescence, HepG2 viability (AID 624349; in the data active = parasite load remaining mostly below about 12%, no sharp cut-off; inactive = mostly above about 10%;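 note: 100% = mean of DMSO negative control wells on the same plate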); conditions: P. berghei liver stage in HepG2, luciferase luminescence, concentration not given here; parasite load remaining: stronger effect = lower value; viability: measured here: HepG2 viability without parasites
# [11] = target: 6-phosphogluconate dehydrogenase, decarboxylating (Homo sapiens) (UniProt P52209); test: 6PGD enzyme inhibitors, primary screen, biochemical, human, recombinant enzyme, NADPH absorbance (AID 1159550;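 active = at least 20% inhibition of 6-phosphogluconate dehydrogenase activity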); conditions: recombinant 6PGD, NADPH absorbance 341 nm; at 10 µM; stronger effect = higher value
# [12] = differential killing of epithelial or mesenchymal cells, primary screen, imaging, PC-3E GFP, TEM4-18 mCherry, co-culture (AID 1345086;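 active = compounds killing one labelled cell type while sparing the other, by normalised counts and ratio limits, not self-fluorescent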;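 for all read-outs here: cells exposed to compound for 72 h before imaging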;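 for red/green cell ratio (normalised): normalised mesenchymal count divided by normalised epithelial count so high means epithelial killing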); conditions: imaging cell counts, at 1 µM; for red/green cell ratio (normalised): actives lie on both sides, counts scaled to control wells, 1 = unselective
# [13] = sensitizers of A549 cells to miR-34 induction, primary screen, imaging, A549 dox-inducible miR-34, nuclei and caspase counts (AID 1347080;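 active = compounds whose cell count with miR-34 switched on is under 0.7 times the count with it off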); conditions: A549 miR-34 inducible, Hoechst nuclei count, 48 h
# [14] = phospholipid biosynthesis inhibitors in animal cells, primary screen, cell-based, LOPAC library, screen 4 (AID 1347384); conditions: phospholipid biosynthesis inhibition screen, at 10 µM
# [15] = survival rescue of mitochondrial mutant cells in low glucose, primary screen, MELAS cybrids, Rieske KO mouse fibroblasts, CellTiter-Glo (AID 1508586;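 active = mean z-score across replicates of 1.96 or higher in either the MELAS or the Rieske mutant cell line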;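 note: z relative to plate mean and SD of compound and empty wells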)
# [16] = target: Mitogen-activated protein kinase 7 (Homo sapiens) (UniProt Q13164); test: ERK5 transactivation activators in reporter cells, primary screen, cell-based, HTS (AID 1508626;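 active = luciferase signal above three times the same-plate solvent-only control wells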;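 note: luciferase driven by Gal4-ERK5 fusion binding five Gal4 sites before minimal TATA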); conditions: HeLa Gal4-ERK5 transactivation, 18 h, at 5 µM, stronger effect = higher value
# [17] = viability rescue of complex I mutant cybrids, primary screen, cell-based, galactose medium, ATP luminescence (AID 1645843;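 active = z-score of at least 1.8 in each of two replicates, scored against plate mean and spread of sample wells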;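 note: positive z means more ATP and so rescue of galactose-driven cybrid death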); conditions: complex I mutant cybrid cells, 72 h, stronger effect = higher value
# [18] = hESC survival regulators, cell-based (AID 493140); conditions: human embryonic stem cell survival screen; stronger effect = higher value;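 note: cells exposed to compounds for four days before counting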
# [19] = target: NAD(+) hydrolase SARM1 (Homo sapiens) (UniProt Q6SZW1); test: SARM1 TIR NADase inhibitors, cell lysate, NAD-Glo luminescence (AID 1508614;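 active = compound whose remaining NAD level is above about 45 nM, limit read from the data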;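 note: higher remaining NAD means stronger inhibition of SARM1 NADase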); conditions: SAM-TIR HEK293T lysate NADase, at 1 µM, stronger effect = higher value
# [20] = measured here: epithelial PC-3E GFP cell survival
# [21] = measured here: mesenchymal TEM4-18 mCherry cell survival
# [22] = stronger effect = lower value, cell number ratio, induced over uninduced
# [23] = measured here: relative caspase fold change +Dox/-Dox
# [24] = measured here: total cells with miR-34 induction, stronger effect = lower value
# [25] = measured here: total cells without miR-34 induction
# [26] = MELAS cybrid survival, CellTiter-Glo 48 h, stronger effect = higher value
# [27] = Rieske KO mouse fibroblast survival, CellTiter-Glo 72 h
# 6-phosphogluconate dehydrogenase, decarboxylating (Homo sapiens), sequence (P52209 whole entry, looked up): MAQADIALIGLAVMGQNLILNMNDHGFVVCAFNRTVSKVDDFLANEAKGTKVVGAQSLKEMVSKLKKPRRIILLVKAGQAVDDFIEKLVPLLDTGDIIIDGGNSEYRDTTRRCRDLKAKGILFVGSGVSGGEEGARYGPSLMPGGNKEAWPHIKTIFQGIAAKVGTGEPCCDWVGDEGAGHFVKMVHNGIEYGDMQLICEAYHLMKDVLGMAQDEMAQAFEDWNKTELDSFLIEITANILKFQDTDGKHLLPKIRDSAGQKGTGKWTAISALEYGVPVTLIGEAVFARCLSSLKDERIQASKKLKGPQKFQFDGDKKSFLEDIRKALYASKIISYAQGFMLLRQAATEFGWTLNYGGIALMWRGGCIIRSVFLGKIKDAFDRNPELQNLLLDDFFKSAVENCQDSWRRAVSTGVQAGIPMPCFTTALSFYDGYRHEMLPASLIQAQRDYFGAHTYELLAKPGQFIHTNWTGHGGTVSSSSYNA
# Mitogen-activated protein kinase 7 (Homo sapiens), sequence (Q13164 whole entry, looked up, the tested form may be a part): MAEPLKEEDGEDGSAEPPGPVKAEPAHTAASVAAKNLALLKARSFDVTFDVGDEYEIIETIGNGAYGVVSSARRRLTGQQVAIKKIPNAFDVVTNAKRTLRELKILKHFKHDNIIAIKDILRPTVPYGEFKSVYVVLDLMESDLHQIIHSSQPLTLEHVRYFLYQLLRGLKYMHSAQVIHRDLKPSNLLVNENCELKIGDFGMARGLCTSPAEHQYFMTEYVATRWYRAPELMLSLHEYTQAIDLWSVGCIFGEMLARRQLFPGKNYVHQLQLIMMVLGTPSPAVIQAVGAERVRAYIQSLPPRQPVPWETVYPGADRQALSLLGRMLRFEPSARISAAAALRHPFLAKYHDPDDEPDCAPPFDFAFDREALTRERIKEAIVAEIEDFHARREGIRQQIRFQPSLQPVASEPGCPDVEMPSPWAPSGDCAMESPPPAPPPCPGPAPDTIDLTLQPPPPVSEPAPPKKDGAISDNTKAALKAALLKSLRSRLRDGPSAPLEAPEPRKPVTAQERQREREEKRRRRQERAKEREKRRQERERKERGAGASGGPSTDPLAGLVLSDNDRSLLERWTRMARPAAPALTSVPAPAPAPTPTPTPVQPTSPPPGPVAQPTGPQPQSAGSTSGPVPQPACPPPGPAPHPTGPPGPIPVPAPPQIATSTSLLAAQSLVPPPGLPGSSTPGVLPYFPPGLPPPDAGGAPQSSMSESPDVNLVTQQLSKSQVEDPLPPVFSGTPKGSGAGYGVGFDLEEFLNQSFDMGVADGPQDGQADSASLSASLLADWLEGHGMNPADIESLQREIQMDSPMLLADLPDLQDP
# NAD(+) hydrolase SARM1 (Homo sapiens), sequence (Q6SZW1 whole entry, looked up): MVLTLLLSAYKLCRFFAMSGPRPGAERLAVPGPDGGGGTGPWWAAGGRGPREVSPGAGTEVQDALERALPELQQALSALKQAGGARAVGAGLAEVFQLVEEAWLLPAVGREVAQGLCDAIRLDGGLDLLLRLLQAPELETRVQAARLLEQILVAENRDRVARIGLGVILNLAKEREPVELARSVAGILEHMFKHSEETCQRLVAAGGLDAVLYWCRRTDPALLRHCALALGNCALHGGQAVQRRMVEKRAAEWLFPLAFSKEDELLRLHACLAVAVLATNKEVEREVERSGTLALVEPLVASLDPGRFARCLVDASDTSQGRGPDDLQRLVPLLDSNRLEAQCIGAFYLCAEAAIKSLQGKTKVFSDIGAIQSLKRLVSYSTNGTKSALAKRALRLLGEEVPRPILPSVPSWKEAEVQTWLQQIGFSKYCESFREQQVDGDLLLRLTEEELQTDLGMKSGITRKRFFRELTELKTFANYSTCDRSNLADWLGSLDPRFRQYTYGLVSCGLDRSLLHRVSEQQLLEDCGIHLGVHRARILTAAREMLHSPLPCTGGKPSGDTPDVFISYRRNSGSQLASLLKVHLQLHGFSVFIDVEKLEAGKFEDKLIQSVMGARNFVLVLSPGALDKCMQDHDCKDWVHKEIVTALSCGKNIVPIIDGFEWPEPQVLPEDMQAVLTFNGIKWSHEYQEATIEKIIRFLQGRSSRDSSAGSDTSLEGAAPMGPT
smiles,measurement,setting,value
O=c1c(O)c(-c2ccc(O)cc2O)oc2cc(O)cc(O)c12,inhibition,[1],-17.6%
same,score,[2],1.66
same,rescue above control,[3],-6.82
same,cytochrome c release ratio,[4],0.57
same,inhibition of aggregation,[5],49%
same,glutamate uptake change,[6],-11.3%
same,inclusion score,[7],2
same,aggregation suppression score,[8],0.872
same,period change,[9],0.015 h (inactive)
same,parasite load remaining,[10],81.2% (inactive)
same,viability,[10],66.9%
same,inhibition,[11],-23.3% (inactive)
same,red/green cell ratio (normalised),[12],0.97 (inactive)
same,normalised cell number,[12]; [20],1.01
same,normalised cell number,[12]; [21],0.98
same,fold change,[13]; [22],1.04 (inactive) and 0.943 (inactive)
same,fold change,[13]; [23],0.926 and 0.734
same,cell count,[13]; [24],11400 and 9750
same,cell count,[13]; [25],11000 and 10300
same,outcome,[14],inactive
same,z-score,[15]; [26],-0.297 (inactive)
same,z-score,[15]; [27],0.729
same,luciferase signal,[16],32 AU (inactive)
same,z-score,[17],0.495 (inactive)
COc1ccc(-c2cc(=O)c3c(O)cc(O)cc3o2)cc1O,inhibition,[11],11.1% (inactive)
same,red/green cell ratio (normalised),[12],0.91 (inactive)
same,normalised cell number,[12]; [20],1.34
same,normalised cell number,[12]; [21],1.22
same,fold change,[13]; [22],0.906 (inactive)
same,fold change,[13]; [23],0.637
same,cell count,[13]; [24],8940
same,cell count,[13]; [25],9870
same,z-score,[15]; [26],-0.264 (inactive)
same,z-score,[15]; [27],0.709
O=C1C[C@@H](c2ccc(O)cc2)Oc2cc(O)cc(O)c21,inhibition,[1],11.6%
same,score,[2],1.28
same,rescue above control,[3],-15.8
same,cytochrome c release ratio,[4],1.08
same,inhibition of aggregation,[5],57.7%
same,glutamate uptake change,[6],9.95%
same,inclusion score,[7],2
same,aggregation suppression score,[8],1.04
same,inhibition,[11],-3.37% (inactive)
same,red/green cell ratio (normalised),[12],1.16 (inactive)
same,normalised cell number,[12]; [20],0.96
same,normalised cell number,[12]; [21],1.12
same,luciferase signal,[16],40 AU (inactive)
C1CCc2nnnn2CC1,period change,[9],-0.075 h (inactive)
same,survival,[18],27.4 (inactive)
same,parasite load remaining,[10],23.8% (inactive) and 86.6% (inactive) and 79.3% (inactive)
same,viability,[10],50.2% and 91.9% and 103%
same,inhibition,[11],10.8% (inactive)
same,red/green cell ratio (normalised),[12],1.25 (inactive)
same,normalised cell number,[12]; [20],1.11
same,normalised cell number,[12]; [21],1.38
same,outcome,[14],inactive
same,z-score,[15]; [26],-0.00315 (inactive)
same,z-score,[15]; [27],-0.232
same,remaining NAD,[19],10 nM (inactive)
same,luciferase signal,[16],96 AU (inactive)
same,z-score,[17],0.7 (inactive) and 0.6 (inactive)
CC1=C(/C=C/C(C)=C/C=C/C(C)=C/C=C/C=C(C)/C=C/C=C(C)/C=C/C2=C(C)CCCC2(C)C)C(C)(C)CCC1,inhibition,[1],-13.5%
same,score,[2],1.3
same,rescue above control,[3],-6.44
same,cytochrome c release ratio,[4],0.86
same,inhibition of aggregation,[5],42.6%
same,glutamate uptake change,[6],-16.2%
same,inclusion score,[7],2.5
same,aggregation suppression score,[8],0.881
same,parasite load remaining,[10],58% (inactive)
same,viability,[10],103%
same,inhibition,[11],2.51% (inactive)
same,red/green cell ratio (normalised),[12],0.84 (inactive)
same,normalised cell number,[12]; [20],1.16
same,normalised cell number,[12]; [21],0.98
same,fold change,[13]; [22],0.908 (inactive)
same,fold change,[13]; [23],1.03
same,cell count,[13]; [24],11100
same,cell count,[13]; [25],12200
same,remaining NAD,[19],10 nM (inactive)
same,luciferase signal,[16],36 AU (inactive)
O=C(CCc1ccc(O)cc1)c1c(O)cc(O)cc1O[C@@H]1O[C@H](CO)[C@@H](O)[C@H](O)[C@H]1O,parasite load remaining,[10],28.4% (inactive)
same,viability,[10],69.5%
same,inhibition,[11],5.05% (inactive)
same,red/green cell ratio (normalised),[12],1 (inactive)
same,normalised cell number,[12]; [20],0.89
same,normalised cell number,[12]; [21],0.89
same,fold change,[13]; [22],0.867 (inactive)
same,fold change,[13]; [23],1.41
same,cell count,[13]; [24],9120
same,cell count,[13]; [25],10500
same,z-score,[15]; [26],-0.633 (inactive)
same,z-score,[15]; [27],-1.43
same,luciferase signal,[16],28 AU (inactive)
same,z-score,[17],-0.075 (inactive)
COc1ccc(C(C)=O)c(O)c1,inhibition,[11],10.4% (inactive)
same,red/green cell ratio (normalised),[12],0.98 (inactive)
same,normalised cell number,[12]; [20],0.95
same,normalised cell number,[12]; [21],0.94
same,fold change,[13]; [22],0.902 (inactive)
same,fold change,[13]; [23],0.777
same,cell count,[13]; [24],9270
same,cell count,[13]; [25],10300
same,z-score,[15]; [26],-0.383 (inactive)
same,z-score,[15]; [27],0.53
same,luciferase signal,[16],24 AU (inactive)
O=C(/C=C/c1ccc(O)cc1)c1ccc(O)cc1O,period change,[9],0.18 h (inactive)
same,inhibition,[11],-4.78% (inactive)
same,red/green cell ratio (normalised),[12],1.01 (inactive)
same,normalised cell number,[12]; [20],0.91
same,normalised cell number,[12]; [21],0.91
same,fold change,[13]; [22],1.12 (inactive)
same,fold change,[13]; [23],0.85
same,cell count,[13]; [24],9020
same,cell count,[13]; [25],8080
same,outcome,[14],inactive
same,luciferase signal,[16],80 AU (inactive)
same,z-score,[17],-0.25 (inactive)
O=C(/C=C/C=C/c1ccc2c(c1)OCO2)N1CCCCC1,inhibition,[1],-11.5%
same,score,[2],0.85
same,rescue above control,[3],3.18
same,cytochrome c release ratio,[4],0.68
same,inhibition of aggregation,[5],51%
same,glutamate uptake change,[6],10.6%
same,inclusion score,[7],2
same,aggregation suppression score,[8],0.367
same,survival,[18],6.58 (inactive)
same,inhibition,[11],0.86% (inactive)
same,red/green cell ratio (normalised),[12],0.95 (inactive)
same,normalised cell number,[12]; [20],1.26
same,normalised cell number,[12]; [21],1.2
same,fold change,[13]; [22],0.898 (inactive) and 0.941 (inactive)
same,fold change,[13]; [23],1.07 and 2.41
same,cell count,[13]; [24],7720 and 10400
same,cell count,[13]; [25],8590 and 11100
same,remaining NAD,[19],10 nM (inactive)
same,luciferase signal,[16],80 AU (inactive)
CN1C2CCC1CC(OC(=O)C(CO)c1ccccc1)C2 (configuration not stated),inhibition,[1],-7.62%
same,score,[2],1.48
same,rescue above control,[3],-4.85
same,cytochrome c release ratio,[4],1.14
same,inhibition of aggregation,[5],83.1%
same,glutamate uptake change,[6],7.04%
same,inclusion score,[7],2
same,aggregation suppression score,[8],1.57
same,period change,[9],0.005 hour (inactive) and 0.075 hour (inactive)
same,survival,[18],7.25 (inactive)
same,inhibition,[11],-2.64% (inactive)
same,red/green cell ratio (normalised),[12],1.05 (inactive)
same,normalised cell number,[12]; [20],0.95
same,normalised cell number,[12]; [21],1
same,outcome,[14],inactive
same,z-score,[15]; [26],-0.14 (inactive)
same,z-score,[15]; [27],-0.261
same,z-score,[17],0.025 (inactive) and 0.13 (inactive)
CC(=O)[C@@]1(O)CCC2C3CCC4=CC(=O)CC[C@]4(C)C3CC[C@@]21C (some centres not stated),inhibition,[11],7.07% (inactive)
same,red/green cell ratio (normalised),[12],0.98 (inactive)
same,normalised cell number,[12]; [20],0.94
same,normalised cell number,[12]; [21],0.92
same,fold change,[13]; [22],0.883 (inactive)
same,fold change,[13]; [23],0.857
same,cell count,[13]; [24],7810
same,cell count,[13]; [25],8840
c1ccc2c(Cc3c[nH]c4ccccc34)c[nH]c2c1,survival,[18],89.8 (inactive)
same,inhibition,[11],2.37% (inactive)
same,red/green cell ratio (normalised),[12],0.91 (inactive)
same,normalised cell number,[12]; [20],1.11
same,normalised cell number,[12]; [21],1.01
same,fold change,[13]; [22],0.926 (inactive)
same,fold change,[13]; [23],0.966
same,cell count,[13]; [24],4780
same,cell count,[13]; [25],5160
